According to the supplement of paper PMC11732987, “Enantioselective OTUD7B fragment discovery through chemoproteomics screening and high-throughput optimisation” (Communications Chemistry, 2025):

Tests used:
Experiment in all cases: log2 ratio of Biotin-Ahx-Ub-VS probe labelling (fragment/DMSO); higher = less target engagement (more negative = stronger competition), active = hit call of the paper (q ≤ 0.05, log2 ratio ≤ -1)
Conditions in all cases: compound concentration: 200 uM; treatment time: 3 h
OTUD6B = biological target: T1, OTUD6B (UniProt Q8N6M0)
T1 sequence (whole entry): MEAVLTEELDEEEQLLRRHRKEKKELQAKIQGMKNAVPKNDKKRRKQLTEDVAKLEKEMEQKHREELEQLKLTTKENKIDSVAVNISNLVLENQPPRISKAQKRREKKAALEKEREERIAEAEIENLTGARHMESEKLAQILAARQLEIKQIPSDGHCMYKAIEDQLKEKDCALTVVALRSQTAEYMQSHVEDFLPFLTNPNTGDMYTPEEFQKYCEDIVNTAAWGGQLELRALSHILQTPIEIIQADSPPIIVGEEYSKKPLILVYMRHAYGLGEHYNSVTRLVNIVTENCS
Procedure, shortened: (§1)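 HEK293T lysate (495 µg per sample, in Tris/CHAPS/IGEPAL buffer with protease inhibitors) was exposed in triplicate for 3 h to fragment at 200 µM or to vehicle, then to Biotin-Ahx-Ub-VS at 0.5 µM final for 1 h. Labelled DUBs were enriched on NeutrAvidin, digested with LysC and trypsin, and analysed by diaPASEF LC-MS/MS. Spectronaut label-free quantities were normalised to the global median, and values are average log2 ratios of fragment over vehicle from an unpaired t-test. Only proteins with ≥2 unique peptides were used.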

OTUD7B = biological target: T2, OTUD7B (UniProt Q6GQQ9)
T2 sequence (whole entry): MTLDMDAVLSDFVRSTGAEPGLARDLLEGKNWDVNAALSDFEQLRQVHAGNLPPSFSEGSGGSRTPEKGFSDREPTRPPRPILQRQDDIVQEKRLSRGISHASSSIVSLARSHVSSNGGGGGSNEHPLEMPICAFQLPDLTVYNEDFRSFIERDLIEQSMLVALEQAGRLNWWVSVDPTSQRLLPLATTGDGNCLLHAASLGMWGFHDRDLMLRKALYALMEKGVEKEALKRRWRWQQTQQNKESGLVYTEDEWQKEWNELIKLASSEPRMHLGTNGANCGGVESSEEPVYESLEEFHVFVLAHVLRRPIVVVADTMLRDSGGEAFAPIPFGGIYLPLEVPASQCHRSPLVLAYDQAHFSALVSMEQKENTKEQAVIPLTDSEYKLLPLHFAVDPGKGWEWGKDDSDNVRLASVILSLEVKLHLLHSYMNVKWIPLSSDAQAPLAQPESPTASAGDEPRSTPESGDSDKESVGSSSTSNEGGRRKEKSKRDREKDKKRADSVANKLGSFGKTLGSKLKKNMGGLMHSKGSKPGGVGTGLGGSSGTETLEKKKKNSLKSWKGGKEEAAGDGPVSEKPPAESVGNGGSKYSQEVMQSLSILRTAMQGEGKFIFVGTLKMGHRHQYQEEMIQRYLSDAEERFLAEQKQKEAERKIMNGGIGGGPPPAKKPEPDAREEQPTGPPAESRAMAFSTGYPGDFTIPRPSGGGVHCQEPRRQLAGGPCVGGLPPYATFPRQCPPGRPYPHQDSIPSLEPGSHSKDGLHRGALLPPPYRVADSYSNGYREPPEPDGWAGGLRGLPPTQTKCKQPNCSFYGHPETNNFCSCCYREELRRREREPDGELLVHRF
Procedure, shortened: as §1

PRPF8 = PRPF8 (UniProt Q6P2Q9)
Procedure, shortened: as §1

PSMD7 = biological target: T3, PSMD7 (UniProt P51665)
T3 sequence (whole entry): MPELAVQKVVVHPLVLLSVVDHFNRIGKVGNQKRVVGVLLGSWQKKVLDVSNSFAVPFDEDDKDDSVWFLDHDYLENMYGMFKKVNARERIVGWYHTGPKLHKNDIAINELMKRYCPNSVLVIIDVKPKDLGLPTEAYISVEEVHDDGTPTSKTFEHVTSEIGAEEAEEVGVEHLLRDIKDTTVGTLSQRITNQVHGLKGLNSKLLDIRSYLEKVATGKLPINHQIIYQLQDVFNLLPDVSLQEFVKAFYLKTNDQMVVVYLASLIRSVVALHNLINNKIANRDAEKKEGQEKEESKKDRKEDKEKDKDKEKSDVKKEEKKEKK
Procedure, shortened: as §1

UCHL1 = UCHL1 (UniProt P09936)
Procedure, shortened: as §1

UCHL3 = biological target: T4, UCHL3 (UniProt P15374)
T4 sequence (whole entry): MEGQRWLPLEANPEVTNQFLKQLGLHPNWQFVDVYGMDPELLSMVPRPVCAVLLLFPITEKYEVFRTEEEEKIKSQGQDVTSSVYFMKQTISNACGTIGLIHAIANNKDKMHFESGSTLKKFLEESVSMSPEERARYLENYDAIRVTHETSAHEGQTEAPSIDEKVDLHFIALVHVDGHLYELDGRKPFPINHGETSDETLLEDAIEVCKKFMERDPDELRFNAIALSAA
Procedure, shortened: as §1

UCHL5 = biological target: T5, UCHL5 (UniProt Q9Y5K5)
T5 sequence (whole entry): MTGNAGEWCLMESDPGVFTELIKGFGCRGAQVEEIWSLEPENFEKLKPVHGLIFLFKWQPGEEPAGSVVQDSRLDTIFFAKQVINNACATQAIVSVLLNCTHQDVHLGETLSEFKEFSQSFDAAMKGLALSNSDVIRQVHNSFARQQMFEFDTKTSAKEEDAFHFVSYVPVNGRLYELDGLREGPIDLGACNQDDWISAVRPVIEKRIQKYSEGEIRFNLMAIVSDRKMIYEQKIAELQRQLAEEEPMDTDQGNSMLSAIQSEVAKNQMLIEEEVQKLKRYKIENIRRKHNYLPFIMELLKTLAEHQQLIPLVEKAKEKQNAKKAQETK
Procedure, shortened: as §1

USP10 = USP10 (UniProt Q14694)
Procedure, shortened: as §1

USP15 = biological target: T6, USP15 (UniProt Q9Y4E8)
T6 sequence (whole entry): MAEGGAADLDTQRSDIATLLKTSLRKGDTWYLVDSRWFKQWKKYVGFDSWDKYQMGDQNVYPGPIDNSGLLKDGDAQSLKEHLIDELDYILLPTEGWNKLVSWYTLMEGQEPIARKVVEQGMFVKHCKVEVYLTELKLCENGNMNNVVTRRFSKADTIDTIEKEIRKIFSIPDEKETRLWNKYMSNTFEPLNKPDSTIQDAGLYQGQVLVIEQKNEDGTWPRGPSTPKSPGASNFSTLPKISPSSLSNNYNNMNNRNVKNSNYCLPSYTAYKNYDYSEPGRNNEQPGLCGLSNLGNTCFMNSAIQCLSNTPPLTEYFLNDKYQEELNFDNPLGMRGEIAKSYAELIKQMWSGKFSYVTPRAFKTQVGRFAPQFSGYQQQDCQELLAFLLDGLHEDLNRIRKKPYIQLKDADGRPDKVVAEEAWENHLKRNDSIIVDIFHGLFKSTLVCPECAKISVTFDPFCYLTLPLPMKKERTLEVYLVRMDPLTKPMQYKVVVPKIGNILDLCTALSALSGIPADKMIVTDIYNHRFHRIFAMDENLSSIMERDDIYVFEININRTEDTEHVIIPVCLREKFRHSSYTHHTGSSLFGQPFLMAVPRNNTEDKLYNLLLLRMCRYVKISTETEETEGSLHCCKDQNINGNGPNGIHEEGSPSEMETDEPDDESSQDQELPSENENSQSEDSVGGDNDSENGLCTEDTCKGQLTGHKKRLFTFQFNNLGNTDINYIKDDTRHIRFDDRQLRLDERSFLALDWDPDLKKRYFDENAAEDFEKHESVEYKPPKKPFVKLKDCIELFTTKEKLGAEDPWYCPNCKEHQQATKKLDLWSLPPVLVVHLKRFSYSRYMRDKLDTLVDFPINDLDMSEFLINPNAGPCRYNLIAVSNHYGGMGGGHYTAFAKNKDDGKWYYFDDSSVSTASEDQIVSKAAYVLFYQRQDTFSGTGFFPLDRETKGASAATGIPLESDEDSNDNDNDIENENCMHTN
Procedure, shortened: as §1

USP16 = USP16 (UniProt Q9Y5T5)
Procedure, shortened: as §1

Measured: log2 ratio of Biotin-Ahx-Ub-VS probe labelling

Chain of UCHL1 (P09936 whole entry, looked up): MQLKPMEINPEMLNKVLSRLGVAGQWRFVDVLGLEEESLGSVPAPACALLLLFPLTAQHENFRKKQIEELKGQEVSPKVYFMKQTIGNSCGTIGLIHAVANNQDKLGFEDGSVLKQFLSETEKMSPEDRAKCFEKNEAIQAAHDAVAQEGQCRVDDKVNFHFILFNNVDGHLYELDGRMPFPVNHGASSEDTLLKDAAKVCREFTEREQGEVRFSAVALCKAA
Chain of USP10 (Q14694 whole entry): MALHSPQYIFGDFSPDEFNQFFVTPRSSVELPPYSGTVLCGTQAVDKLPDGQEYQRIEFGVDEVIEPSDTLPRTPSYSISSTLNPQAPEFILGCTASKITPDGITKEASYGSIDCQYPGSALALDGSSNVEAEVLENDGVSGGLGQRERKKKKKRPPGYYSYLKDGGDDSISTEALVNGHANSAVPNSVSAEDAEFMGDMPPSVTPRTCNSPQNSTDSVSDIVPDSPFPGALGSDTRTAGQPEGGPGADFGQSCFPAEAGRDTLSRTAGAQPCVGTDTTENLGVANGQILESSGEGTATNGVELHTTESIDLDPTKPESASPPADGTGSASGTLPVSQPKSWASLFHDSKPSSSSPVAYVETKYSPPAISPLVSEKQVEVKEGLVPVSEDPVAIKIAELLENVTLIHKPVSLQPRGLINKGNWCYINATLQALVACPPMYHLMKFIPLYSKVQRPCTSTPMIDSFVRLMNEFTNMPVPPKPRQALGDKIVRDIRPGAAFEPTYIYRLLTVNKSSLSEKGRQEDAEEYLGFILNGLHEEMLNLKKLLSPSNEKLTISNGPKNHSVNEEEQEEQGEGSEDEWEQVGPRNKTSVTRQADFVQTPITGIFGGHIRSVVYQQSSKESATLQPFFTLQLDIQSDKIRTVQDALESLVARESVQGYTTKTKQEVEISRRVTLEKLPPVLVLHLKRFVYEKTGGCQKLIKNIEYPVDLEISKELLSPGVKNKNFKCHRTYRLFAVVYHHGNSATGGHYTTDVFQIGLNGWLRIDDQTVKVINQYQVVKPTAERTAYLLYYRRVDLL
Chain of USP16 (Q9Y5T5 whole entry, looked up): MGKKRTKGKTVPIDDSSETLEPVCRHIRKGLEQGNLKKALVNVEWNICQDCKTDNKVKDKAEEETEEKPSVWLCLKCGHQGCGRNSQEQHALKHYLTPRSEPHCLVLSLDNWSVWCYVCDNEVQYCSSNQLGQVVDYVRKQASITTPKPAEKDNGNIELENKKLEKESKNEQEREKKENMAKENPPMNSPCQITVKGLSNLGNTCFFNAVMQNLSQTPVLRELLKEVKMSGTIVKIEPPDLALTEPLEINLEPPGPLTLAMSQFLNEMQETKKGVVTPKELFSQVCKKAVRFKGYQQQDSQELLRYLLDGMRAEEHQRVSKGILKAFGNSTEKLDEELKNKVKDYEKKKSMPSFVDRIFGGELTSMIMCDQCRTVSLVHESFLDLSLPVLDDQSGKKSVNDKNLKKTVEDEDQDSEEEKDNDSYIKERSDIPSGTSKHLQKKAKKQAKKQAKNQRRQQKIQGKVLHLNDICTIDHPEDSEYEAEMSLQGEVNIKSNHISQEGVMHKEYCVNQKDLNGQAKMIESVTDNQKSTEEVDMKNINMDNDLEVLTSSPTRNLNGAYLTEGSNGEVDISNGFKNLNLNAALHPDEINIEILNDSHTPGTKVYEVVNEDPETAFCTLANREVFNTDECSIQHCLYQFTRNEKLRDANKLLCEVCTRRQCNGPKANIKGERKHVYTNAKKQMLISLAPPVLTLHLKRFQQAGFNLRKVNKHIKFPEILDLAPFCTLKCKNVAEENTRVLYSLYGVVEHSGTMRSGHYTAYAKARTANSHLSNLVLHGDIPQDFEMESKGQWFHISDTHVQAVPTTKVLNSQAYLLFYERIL

CS(=O)(=O)c1ccc(NC(=O)CCl)cc1
active: UCHL1 -1.26
inactive: OTUD6B -0.109 | OTUD7B -0.594 | PRPF8 -0.257 | PSMD7 0.0407 | UCHL3 0.206 | UCHL5 -0.282 | USP10 -0.104 | USP15 -0.136 | USP16 -0.145
